Experimental data as given in ChEMBL document CHEMBL1961873, “Compounds: GSK PKIS; Assays: Nanosyn kinase panel” (2012).

Key:
[1] = target: Fibroblast growth factor receptor 4 (Homo sapiens) (UniProt P22455); settings: at 1 µM;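 further: reported figure is the averaged percent inhibition of FGFR4, from the GSK PKIS kinase screening panel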
[2] = target: Tyrosine-protein kinase Fgr (Homo sapiens) (UniProt P09769); settings: at 0.1 µM
[3] = target: Tyrosine-protein kinase Fgr (Homo sapiens) (UniProt P09769); settings: at 1 µM
[4] = target: Vascular endothelial growth factor receptor 1 (Homo sapiens) (UniProt P17948); settings: at 0.1 µM
Sequence of Vascular endothelial growth factor receptor 1 (Homo sapiens) (P17948 whole entry): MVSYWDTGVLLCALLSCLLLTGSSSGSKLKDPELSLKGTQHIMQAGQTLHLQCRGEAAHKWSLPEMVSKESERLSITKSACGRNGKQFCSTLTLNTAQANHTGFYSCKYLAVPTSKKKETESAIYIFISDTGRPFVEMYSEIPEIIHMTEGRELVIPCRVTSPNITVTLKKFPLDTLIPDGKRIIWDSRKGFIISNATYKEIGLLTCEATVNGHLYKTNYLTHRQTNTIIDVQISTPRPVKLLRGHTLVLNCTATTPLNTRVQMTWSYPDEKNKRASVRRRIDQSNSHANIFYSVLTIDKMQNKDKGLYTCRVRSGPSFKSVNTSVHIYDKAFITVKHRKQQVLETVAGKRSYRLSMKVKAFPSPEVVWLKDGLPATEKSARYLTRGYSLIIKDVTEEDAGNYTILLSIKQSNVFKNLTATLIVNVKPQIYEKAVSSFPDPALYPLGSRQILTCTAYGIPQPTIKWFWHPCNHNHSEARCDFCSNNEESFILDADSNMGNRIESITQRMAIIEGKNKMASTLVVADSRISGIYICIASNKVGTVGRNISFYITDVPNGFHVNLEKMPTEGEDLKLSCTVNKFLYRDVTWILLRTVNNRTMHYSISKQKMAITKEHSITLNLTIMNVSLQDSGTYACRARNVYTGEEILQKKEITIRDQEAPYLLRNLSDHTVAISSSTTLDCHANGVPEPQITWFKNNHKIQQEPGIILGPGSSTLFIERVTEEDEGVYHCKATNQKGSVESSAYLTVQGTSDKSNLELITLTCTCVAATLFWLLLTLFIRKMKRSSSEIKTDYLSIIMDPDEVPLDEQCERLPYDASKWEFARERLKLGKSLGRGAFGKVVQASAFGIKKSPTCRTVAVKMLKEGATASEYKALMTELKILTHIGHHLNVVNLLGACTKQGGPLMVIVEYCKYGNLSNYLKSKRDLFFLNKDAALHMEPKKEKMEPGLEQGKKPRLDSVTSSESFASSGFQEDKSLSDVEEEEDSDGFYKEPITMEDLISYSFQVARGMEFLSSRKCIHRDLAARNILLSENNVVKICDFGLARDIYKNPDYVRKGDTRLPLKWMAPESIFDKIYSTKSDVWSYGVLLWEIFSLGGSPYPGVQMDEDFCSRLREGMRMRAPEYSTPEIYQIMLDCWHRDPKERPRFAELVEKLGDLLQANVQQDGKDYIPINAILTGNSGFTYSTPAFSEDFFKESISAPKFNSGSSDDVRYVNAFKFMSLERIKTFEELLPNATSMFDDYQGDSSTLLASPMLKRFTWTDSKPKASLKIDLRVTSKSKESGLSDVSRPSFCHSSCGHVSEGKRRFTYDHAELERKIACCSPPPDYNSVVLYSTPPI

[5] = target: Vascular endothelial growth factor receptor 1 (Homo sapiens) (UniProt P17948); settings: at 1 µM
[6] = target: Receptor-type tyrosine-protein kinase FLT3 (Homo sapiens) (UniProt P36888); settings: at 0.1 µM
[7] = target: Receptor-type tyrosine-protein kinase FLT3 (Homo sapiens) (UniProt P36888); settings: at 1 µM
[8] = system: T1, Receptor-type tyrosine-protein kinase FLT3 (Homo sapiens), P36888 [D835Y]; settings: at 0.1 µM
T1 sequence (whole entry): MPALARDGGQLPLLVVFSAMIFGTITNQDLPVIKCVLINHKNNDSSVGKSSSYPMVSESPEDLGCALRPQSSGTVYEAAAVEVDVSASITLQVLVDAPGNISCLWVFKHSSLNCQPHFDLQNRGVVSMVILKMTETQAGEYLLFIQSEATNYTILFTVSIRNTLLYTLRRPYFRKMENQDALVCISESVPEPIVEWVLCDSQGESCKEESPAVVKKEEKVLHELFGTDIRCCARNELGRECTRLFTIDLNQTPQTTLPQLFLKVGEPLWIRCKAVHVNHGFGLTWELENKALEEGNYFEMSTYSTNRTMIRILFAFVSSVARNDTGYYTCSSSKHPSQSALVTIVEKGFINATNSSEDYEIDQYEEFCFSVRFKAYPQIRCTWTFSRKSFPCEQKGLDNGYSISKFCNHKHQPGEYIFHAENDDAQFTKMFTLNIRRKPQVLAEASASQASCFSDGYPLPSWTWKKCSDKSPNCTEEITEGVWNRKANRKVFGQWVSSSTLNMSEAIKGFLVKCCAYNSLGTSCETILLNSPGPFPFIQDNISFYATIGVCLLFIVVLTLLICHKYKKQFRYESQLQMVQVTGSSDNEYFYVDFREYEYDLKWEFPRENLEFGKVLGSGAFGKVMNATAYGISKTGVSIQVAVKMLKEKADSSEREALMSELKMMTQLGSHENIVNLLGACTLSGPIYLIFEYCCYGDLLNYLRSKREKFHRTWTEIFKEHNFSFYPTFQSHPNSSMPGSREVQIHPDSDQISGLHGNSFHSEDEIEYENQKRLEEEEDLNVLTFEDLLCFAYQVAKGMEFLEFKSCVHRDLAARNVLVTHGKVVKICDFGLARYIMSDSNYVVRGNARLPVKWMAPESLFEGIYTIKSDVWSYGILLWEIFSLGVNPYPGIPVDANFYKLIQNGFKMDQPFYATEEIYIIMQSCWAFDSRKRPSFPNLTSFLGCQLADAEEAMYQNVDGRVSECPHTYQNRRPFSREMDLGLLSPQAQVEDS

[9] = target: Non-receptor tyrosine-protein kinase TYK2 (Homo sapiens) (UniProt P29597); settings: at 1 µM;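 further: values are mean percent inhibition of TYK2 kinase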
Sequence of Non-receptor tyrosine-protein kinase TYK2 (Homo sapiens) (P29597 whole entry): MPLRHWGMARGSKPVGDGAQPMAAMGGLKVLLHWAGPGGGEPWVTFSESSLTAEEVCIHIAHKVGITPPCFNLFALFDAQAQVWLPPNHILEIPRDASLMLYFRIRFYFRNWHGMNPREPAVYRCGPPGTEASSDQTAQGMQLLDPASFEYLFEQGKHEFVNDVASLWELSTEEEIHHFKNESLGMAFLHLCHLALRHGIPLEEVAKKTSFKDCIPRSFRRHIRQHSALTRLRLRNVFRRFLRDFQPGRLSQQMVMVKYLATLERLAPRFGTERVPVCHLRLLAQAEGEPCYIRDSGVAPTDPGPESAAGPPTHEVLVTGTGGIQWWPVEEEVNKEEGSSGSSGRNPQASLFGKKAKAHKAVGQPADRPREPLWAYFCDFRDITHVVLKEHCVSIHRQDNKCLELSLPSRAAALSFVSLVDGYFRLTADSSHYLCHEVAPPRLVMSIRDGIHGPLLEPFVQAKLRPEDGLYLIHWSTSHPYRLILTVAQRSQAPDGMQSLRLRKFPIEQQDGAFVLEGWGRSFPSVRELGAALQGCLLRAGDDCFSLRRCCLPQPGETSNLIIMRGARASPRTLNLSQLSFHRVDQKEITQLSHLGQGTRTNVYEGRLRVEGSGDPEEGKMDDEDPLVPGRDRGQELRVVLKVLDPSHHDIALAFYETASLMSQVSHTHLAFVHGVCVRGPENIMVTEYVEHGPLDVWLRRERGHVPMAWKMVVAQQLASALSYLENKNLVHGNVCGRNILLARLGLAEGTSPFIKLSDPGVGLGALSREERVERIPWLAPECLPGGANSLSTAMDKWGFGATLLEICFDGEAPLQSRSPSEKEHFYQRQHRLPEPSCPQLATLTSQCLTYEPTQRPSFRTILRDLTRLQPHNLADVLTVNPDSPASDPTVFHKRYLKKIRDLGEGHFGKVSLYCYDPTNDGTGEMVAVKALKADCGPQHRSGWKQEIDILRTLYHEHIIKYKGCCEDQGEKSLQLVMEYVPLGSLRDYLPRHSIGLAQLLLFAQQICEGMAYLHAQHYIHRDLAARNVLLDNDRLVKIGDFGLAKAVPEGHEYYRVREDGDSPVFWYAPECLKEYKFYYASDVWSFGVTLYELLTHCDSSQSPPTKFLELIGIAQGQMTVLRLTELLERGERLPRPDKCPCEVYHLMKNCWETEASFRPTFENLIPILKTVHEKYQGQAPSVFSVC

[10] = target: T2, Tyrosine-protein kinase receptor TYRO3 (Homo sapiens) (UniProt Q06418); settings: at 0.1 µM
T2 sequence (whole entry): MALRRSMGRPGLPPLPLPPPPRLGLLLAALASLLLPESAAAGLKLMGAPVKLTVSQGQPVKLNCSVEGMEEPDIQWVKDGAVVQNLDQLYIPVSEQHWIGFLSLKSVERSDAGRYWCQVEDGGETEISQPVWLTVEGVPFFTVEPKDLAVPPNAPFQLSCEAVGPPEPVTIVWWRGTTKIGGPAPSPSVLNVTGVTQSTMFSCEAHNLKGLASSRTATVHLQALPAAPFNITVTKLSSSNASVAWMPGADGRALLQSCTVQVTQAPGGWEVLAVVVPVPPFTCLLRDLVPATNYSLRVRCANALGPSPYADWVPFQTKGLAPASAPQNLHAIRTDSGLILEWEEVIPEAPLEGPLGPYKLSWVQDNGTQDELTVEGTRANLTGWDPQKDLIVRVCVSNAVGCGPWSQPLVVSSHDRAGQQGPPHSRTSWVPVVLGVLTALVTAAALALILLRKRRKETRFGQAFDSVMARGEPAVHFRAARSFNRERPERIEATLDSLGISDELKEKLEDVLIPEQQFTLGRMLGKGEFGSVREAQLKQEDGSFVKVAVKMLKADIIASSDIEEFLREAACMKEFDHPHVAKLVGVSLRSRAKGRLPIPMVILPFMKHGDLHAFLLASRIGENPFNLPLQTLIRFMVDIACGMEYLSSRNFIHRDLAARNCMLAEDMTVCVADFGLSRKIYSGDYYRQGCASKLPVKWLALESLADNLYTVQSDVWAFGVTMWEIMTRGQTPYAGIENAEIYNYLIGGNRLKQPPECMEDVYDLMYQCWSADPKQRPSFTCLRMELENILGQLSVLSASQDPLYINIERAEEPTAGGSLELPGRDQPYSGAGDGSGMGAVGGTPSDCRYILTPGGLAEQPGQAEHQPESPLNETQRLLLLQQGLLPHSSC

[11] = target: T2, Tyrosine-protein kinase receptor TYRO3 (Homo sapiens); settings: at 1 µM
[12] = target: Tyrosine-protein kinase Yes (Homo sapiens) (UniProt P07947); settings: at 0.1 µM
[13] = target: Tyrosine-protein kinase Yes (Homo sapiens) (UniProt P07947); settings: at 1 µM
[14] = target: T3, Tyrosine-protein kinase ZAP-70 (Homo sapiens) (UniProt P43403); settings: at 1 µM
T3 sequence (whole entry): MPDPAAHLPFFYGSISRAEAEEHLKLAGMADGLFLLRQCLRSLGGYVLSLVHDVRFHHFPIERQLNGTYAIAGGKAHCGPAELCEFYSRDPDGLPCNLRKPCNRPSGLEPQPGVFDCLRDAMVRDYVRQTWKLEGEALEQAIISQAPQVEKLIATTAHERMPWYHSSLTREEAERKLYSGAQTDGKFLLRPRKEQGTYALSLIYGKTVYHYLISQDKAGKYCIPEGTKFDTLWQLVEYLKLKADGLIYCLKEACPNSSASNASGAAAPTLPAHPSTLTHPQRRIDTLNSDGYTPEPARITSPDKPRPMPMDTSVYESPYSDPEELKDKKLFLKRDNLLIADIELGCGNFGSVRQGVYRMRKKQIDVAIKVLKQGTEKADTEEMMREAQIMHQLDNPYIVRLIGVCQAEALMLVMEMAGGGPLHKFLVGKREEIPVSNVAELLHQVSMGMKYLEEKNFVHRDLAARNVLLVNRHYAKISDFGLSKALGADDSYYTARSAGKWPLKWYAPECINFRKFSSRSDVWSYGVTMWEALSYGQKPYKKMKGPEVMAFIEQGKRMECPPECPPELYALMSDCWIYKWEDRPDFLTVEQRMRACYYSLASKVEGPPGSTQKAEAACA

[15] = target: Serine/threonine-protein kinase B-raf (Homo sapiens) (UniProt P15056); settings: at 0.1 µM
Sequence of Serine/threonine-protein kinase B-raf (Homo sapiens) (P15056 whole entry): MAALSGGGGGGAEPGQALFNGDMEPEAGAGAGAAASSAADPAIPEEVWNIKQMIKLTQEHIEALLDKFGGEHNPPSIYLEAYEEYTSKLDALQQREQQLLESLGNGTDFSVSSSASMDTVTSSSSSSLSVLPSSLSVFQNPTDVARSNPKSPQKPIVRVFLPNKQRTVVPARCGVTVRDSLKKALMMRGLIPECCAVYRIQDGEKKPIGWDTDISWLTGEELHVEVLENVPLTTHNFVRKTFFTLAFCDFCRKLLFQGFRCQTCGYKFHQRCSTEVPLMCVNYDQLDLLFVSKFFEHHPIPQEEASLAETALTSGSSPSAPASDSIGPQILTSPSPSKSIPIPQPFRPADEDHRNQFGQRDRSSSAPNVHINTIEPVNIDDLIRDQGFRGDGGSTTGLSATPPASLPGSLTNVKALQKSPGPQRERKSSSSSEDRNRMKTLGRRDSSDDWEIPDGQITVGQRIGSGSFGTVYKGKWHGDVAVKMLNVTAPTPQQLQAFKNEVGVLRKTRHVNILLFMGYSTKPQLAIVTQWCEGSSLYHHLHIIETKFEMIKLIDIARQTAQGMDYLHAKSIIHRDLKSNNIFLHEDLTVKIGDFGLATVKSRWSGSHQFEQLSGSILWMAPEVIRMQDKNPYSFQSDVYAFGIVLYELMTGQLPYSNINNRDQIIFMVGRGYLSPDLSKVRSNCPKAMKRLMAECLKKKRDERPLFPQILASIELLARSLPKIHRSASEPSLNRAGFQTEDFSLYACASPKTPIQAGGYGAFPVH

[16] = target: Serine/threonine-protein kinase B-raf (Homo sapiens) (UniProt P15056); settings: at 1 µM
[17] = system: Serine/threonine-protein kinase B-raf (Homo sapiens), P15056 [V600E]; settings: at 0.1 µM
Sequence of Serine/threonine-protein kinase B-raf (Homo sapiens), P15056 [V600E] (P15056 whole entry V600E): as the sequence (P15056 whole entry) above, with V600E counted along it

[18] = system: Serine/threonine-protein kinase B-raf (Homo sapiens), P15056 [V600E]; settings: at 1 µM
[19] = target: RAF proto-oncogene serine/threonine-protein kinase (Homo sapiens) (UniProt P04049); settings: at 0.1 µM;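 further: values are mean CRAF kinase inhibition from profiling of the GSK Published Kinase Inhibitor Set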
[20] = target: T3, Tyrosine-protein kinase ZAP-70 (Homo sapiens); settings: at 0.1 µM

Sequence of Tyrosine-protein kinase Fgr (Homo sapiens) (P09769 2-529 limits assumed): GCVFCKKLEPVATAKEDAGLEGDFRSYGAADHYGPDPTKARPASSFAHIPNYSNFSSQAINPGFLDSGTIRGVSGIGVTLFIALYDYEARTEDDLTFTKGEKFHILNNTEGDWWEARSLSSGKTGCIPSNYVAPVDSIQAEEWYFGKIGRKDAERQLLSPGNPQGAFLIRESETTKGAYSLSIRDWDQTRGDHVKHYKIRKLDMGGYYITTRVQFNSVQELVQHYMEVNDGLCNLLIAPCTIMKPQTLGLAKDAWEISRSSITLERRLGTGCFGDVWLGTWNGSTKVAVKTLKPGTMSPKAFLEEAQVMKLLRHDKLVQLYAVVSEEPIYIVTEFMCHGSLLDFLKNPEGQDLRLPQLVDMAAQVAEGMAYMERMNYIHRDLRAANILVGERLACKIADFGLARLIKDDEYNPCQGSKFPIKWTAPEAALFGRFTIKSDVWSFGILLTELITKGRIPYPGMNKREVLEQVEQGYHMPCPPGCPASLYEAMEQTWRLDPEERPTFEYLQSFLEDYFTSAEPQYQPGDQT
Sequence of Fibroblast growth factor receptor 4 (Homo sapiens) (P22455 22-802 limits assumed): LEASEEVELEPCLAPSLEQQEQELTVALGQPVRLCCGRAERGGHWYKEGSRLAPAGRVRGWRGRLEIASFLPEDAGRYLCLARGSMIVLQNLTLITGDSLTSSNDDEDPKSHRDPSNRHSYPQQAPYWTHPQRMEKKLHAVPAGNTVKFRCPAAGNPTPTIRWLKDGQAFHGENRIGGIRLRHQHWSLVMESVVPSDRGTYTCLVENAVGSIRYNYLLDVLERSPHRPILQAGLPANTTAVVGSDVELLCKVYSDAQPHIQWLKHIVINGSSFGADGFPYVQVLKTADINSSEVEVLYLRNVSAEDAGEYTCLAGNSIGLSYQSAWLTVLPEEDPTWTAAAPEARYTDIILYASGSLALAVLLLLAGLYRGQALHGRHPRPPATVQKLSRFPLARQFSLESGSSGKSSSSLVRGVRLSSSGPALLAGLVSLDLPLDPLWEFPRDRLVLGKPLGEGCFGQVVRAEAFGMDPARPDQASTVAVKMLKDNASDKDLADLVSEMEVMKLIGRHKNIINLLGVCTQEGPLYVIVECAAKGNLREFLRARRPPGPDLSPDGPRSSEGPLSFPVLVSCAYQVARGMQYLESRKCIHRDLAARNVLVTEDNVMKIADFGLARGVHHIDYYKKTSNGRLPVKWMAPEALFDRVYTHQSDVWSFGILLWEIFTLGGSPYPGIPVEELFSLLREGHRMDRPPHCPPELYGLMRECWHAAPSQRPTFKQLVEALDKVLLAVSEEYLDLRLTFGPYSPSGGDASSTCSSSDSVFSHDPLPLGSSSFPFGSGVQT

Row | SMILES | inhibition [1] | inhibition [2] | inhibition [3] | inhibition [4] | inhibition [5] | inhibition [6] | inhibition [7] | inhibition [8] | inhibition [9] | inhibition [10] | inhibition [11] | inhibition [12] | inhibition [13] | inhibition [14] | inhibition [15] | inhibition [16] | inhibition [17] | inhibition [18] | inhibition [19] | inhibition [20]
1 | COc1ccc(-c2nn3ncccc3c2-c2ccnc(Nc3ccc4c(c3)OCCO4)n2)cc1 | 1.91% | 47.9% | 79.8% | 4.09% | 26.8% | -1.66% | -0.57% | -7.3% | -1.85% | -0.58% | 9.92% | 79.3% | 95.8% | -0.83% | 2.67% | 5.07% | 1.25% | 4.88% | -0.5% | –
2 | COC(=O)c1sc(-n2cnc3cc(OC)c(OC)cc32)cc1OCc1ccccc1C(F)(F)F | 1.85% | 3.32% | 17.2% | 1.32% | 9.57% | 2.55% | 8.27% | -4.92% | -3.12% | 2.58% | 2.68% | 6.36% | 27% | 2.18% | 6.09% | 8.51% | 6.02% | 6.69% | 3.34% | 1.17%
3 | COc1ccc2[nH]c3c4[nH]c5ccc(OC)cc5c4c4c(c3c2c1)C(=O)NC4=O | 3.95% | 10.8% | 28% | 2.46% | 19.2% | 28.6% | 79.1% | 65% | -0.6% | 17.1% | 63.7% | 6.75% | 33.5% | 8.6% | 5.05% | 7.83% | 5.01% | 6.69% | -1.72% | 2.68%
4 | CN1CCC(n2cnc(-c3ccc(F)cc3)c2-c2ccnc(Nc3ccccc3)n2)CC1 | 1.8% | 11.5% | 33.7% | 0.12% | 3.33% | 0.8% | 1.93% | -1.9% | 0.82% | 2.41% | 2.25% | 8.83% | 42.3% | – | 3.78% | 4.47% | 3.27% | 6.57% | -3.04% | 1.81%
5 | FC(F)(F)c1cccc(-c2nn3ncccc3c2-c2ccnc(Nc3ccc4c(c3)OCCO4)n2)c1 | 2.21% | 32.5% | 75.3% | 0.57% | 12% | 0.74% | – | -3.8% | -3.08% | 4.46% | 22.9% | 32.1% | 82.8% | 3.05% | 2.88% | 6.42% | 1.76% | 7.02% | -1.62% | 2%
6 | c1ccc(-c2nc3n(c2-c2ccc4c(c2)OCO4)CCC3)nc1 | 1.32% | -0.63% | 0.17% | 1.18% | 0.86% | 1.13% | 0.36% | -1.36% | -1.07% | 0.75% | 1.8% | 1.3% | 3.94% | 1.94% | 2.61% | 2.48% | 2.01% | 3.56% | -0.19% | 4.17%
7 | COc1ccc(-c2cc(-c3c[nH]nc3-c3ccccn3)ccn2)cc1 | 6.88% | 5.33% | 4.21% | 3.66% | 8.02% | 3.81% | – | 1.47% | -4.16% | 2.81% | 4.46% | 3.5% | 7.41% | 2.09% | 7.54% | 6.98% | 7.82% | 6.42% | 0.24% | 1.69%
